The values that follow come from PubChem BioAssay (NCI).

This is part of a sample that, as a whole, favours compounds with a hit. Of some 83,000 tested, about 20% had one in any assay.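 Treatment: one concentration, 48 hours, 96-well format. Scoring: percent growth, with anything below 10 considered active.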 Values without a mark were called inactive. Calls of active or inactive are those of the source.

Some test systems named below: NCI-H23 lung; NCI-H226 lung; NCI-H322M lung; HOP-62 NSCLC; NCI-H460 lung; HOP-92 NSCLC; NCI-H522 lung; A549/ATCC NSCLC; 786-0 renal; COLO 205 colon; DU-145 prostate; K-562 leukemia; MALME-3M melanoma; MDA-MB-231 breast; RXF 393 renal; SF-268 CNS; SF-295 CNS; SF-539 CNS; UACC-257 melanoma; M14 melanoma.
Holding throughout (assay): NCI-60 one-dose screen, 48 h (100 = growth as untreated, 0 = no growth, -100 = all killed)
Holding throughout (conditions): 10 µM unless noted

With `COc1cccc2c(=O)c3c(sc12)c(N1CCNCC1)nc1ccccc13`, the growth was 77.3% in the experiment with NCI-H23 lung; 88.2% with NCI-H226 lung; 92.8% in the experiment with NCI-H322M lung; 81% in the experiment on HOP-62 NSCLC; -55.1% (active) in the experiment with NCI-H460 lung; 51.7% in the experiment with HOP-92 NSCLC. The growth in the experiment with NCI-H522 lung was 77.2%; in the experiment with A549/ATCC NSCLC, 48.6%; with 786-0 renal, 78.9%; in the experiment on COLO 205 colon it was 30.9%; in the experiment on DU-145 prostate, 35.8%; with K-562 leukemia it was -25.9% (active). The growth in the experiment with MALME-3M melanoma was 104%; in the experiment on MDA-MB-231 breast it was 53.1%; with RXF 393 renal, 79.7%; in the experiment with SF-268 CNS, 87.9%; in the experiment on SF-295 CNS it was 102%; with SF-539 CNS, 69.6%. Besides, the growth in the experiment on UACC-257 melanoma is 101%; in the experiment on M14 melanoma, 81.3%.
Take `CS(=O)(=O)N(c1cc(-c2ccc3ncnc(Nc4ccc(F)c(Cl)c4)c3c2)cnc1Cl)S(C)(=O)=O`: the growth is 34.7% in the experiment on NCI-H23 lung; 59.1% with NCI-H226 lung; 34.8% with NCI-H322M lung; 42% in the experiment with HOP-62 NSCLC; 34.2% in the experiment with NCI-H460 lung; -12.2% (active) in the experiment on HOP-92 NSCLC. Besides, the growth is 52.5% in the experiment with NCI-H522 lung; 57.3% in the experiment with A549/ATCC NSCLC; 35% in the experiment on 786-0 renal; 45.1% in the experiment with COLO 205 colon; 47.3% in the experiment on DU-145 prostate; 50.5% in the experiment with K-562 leukemia. Besides, the growth was 9.57% (active) with MALME-3M melanoma; 44.3% in the experiment on MDA-MB-231 breast; -6.35% (active) in the experiment on RXF 393 renal; 32.3% in the experiment with SF-268 CNS; 34% in the experiment with SF-295 CNS; 39.9% in the experiment on SF-539 CNS. The figures for the growth in the experiment with UACC-257 melanoma and with M14 melanoma were 38.8% and 43.6%, respectively.
Regarding `Cc1ccc2sc3c(NCCCN)nc4ccccc4c3c(=O)c2c1`, the growth in the experiment with NCI-H23 lung is 79.9%; with NCI-H226 lung, 93.5%; in the experiment with NCI-H322M lung, 69.2%; in the experiment on HOP-62 NSCLC, 69.1%; in the experiment with NCI-H460 lung it was -54.2% (active); in the experiment on HOP-92 NSCLC, 44.8%. The growth is 59.4% in the experiment with NCI-H522 lung; 43.5% with A549/ATCC NSCLC; 76.7% in the experiment with 786-0 renal; -42.9% (active) in the experiment on COLO 205 colon; 15.4% with DU-145 prostate; -37.7% (active) in the experiment on K-562 leukemia. In addition, the growth with MALME-3M melanoma is 104%; with MDA-MB-231 breast it was -14.6% (active); in the experiment with RXF 393 renal, 71.4%; in the experiment with SF-268 CNS, 65.1%; with SF-295 CNS, 88%; with SF-539 CNS, 58%. For the same molecule, the growth was 101% in the experiment with UACC-257 melanoma and 15% in the experiment on M14 melanoma.
Turning to `COc1ccc2c(c1)c(-c1ccc(-c3cn(C)c4ccc(OC)cc34)o1)cn2C`, the growth is 67.3% in the experiment on NCI-H23 lung; 82.7% in the experiment on NCI-H226 lung; 95.1% with NCI-H322M lung; 93.2% with HOP-62 NSCLC; 56.8% with NCI-H460 lung; 38% with HOP-92 NSCLC. For the same molecule, the growth with NCI-H522 lung was -19.6% (active); with A549/ATCC NSCLC, 66.4%; with 786-0 renal, 83.2%; in the experiment on COLO 205 colon it was 16.3%; in the experiment with DU-145 prostate it was 107%; in the experiment on K-562 leukemia, 2.25% (active). The growth is 80.6% in the experiment with MALME-3M melanoma; 69.1% with MDA-MB-231 breast; 66.8% with RXF 393 renal; 71.8% with SF-268 CNS; 62.2% in the experiment with SF-295 CNS; 18% in the experiment on SF-539 CNS. In addition, the growth was 90% in the experiment with UACC-257 melanoma and 71.2% in the experiment with M14 melanoma.
Take `COc1ccc(C(=S)N2CCN(c3cccc(C)c3)CC2)cc1OC`: the growth in the experiment with NCI-H23 lung is 65.2%; in the experiment on NCI-H226 lung it was 98.4%; in the experiment with NCI-H322M lung it was 99.7%; with HOP-62 NSCLC, 90.6%; with NCI-H460 lung, 51.8%; with HOP-92 NSCLC, 81%. Also, the growth with NCI-H522 lung was 22.8%; in the experiment with A549/ATCC NSCLC, 59.4%; in the experiment with 786-0 renal it was 80.6%; in the experiment on COLO 205 colon it was 80.2%; with DU-145 prostate it was 90.7%; in the experiment with K-562 leukemia, 25.5%. Further, the growth in the experiment with MALME-3M melanoma is 80%; in the experiment on MDA-MB-231 breast, 77.3%; in the experiment with RXF 393 renal, 67.8%; in the experiment on SF-268 CNS it was 84.7%; with SF-295 CNS, 57.4%; in the experiment with SF-539 CNS, 82.2%. For the same molecule, the figures for the growth in the experiment on UACC-257 melanoma and with M14 melanoma were 77.7% and 38.4%, respectively.
Regarding `O=C(O)C(c1ccccc1)N1C(=O)CSC1=S` (stereo not given), the growth in the experiment with NCI-H23 lung was 106%; with NCI-H226 lung, 95.8%; in the experiment on NCI-H322M lung, 97.9%; in the experiment on HOP-62 NSCLC, 99.5%; in the experiment on NCI-H460 lung, 107%; in the experiment on HOP-92 NSCLC, 111%. In addition, the growth is 88.2% with NCI-H522 lung; 92% in the experiment with A549/ATCC NSCLC; 102% in the experiment with 786-0 renal; 108% in the experiment on COLO 205 colon; 107% in the experiment with DU-145 prostate; 103% in the experiment with K-562 leukemia. Moreover, the growth in the experiment on MALME-3M melanoma is 107%; with MDA-MB-231 breast, 108%; in the experiment with RXF 393 renal, 108%; with SF-268 CNS it was 94.4%; in the experiment with SF-295 CNS it was 104%; in the experiment on SF-539 CNS, 100%. Besides, the growth in the experiment on UACC-257 melanoma is 101%; in the experiment on M14 melanoma, 100%.
In the case of `COc1ccc(-c2nc(NN)c3c(C)nn(-c4ccc(F)cc4)c3n2)cc1`, the growth in the experiment on NCI-H23 lung was 66.9%; in the experiment on NCI-H226 lung, 80%; in the experiment with NCI-H322M lung, 74.6%; in the experiment with HOP-62 NSCLC, 50.6%; with NCI-H460 lung, 18.8%; with HOP-92 NSCLC, 52.7%. In addition, the growth in the experiment with NCI-H522 lung was 22.6%; in the experiment on A549/ATCC NSCLC, 38.1%; in the experiment on 786-0 renal, 38.6%; with COLO 205 colon it was 35.4%; in the experiment with DU-145 prostate, 37.9%; with K-562 leukemia it was 17.8%. Moreover, the growth is 61.5% in the experiment on MALME-3M melanoma; 53.1% in the experiment on MDA-MB-231 breast; 51% with RXF 393 renal; 46.3% in the experiment with SF-268 CNS; 27.8% with SF-295 CNS; 36.2% with SF-539 CNS. Also, the results for the growth with UACC-257 melanoma and in the experiment on M14 melanoma were 45.3% and 26.4%, respectively.
As to `COc1ccc(C(=O)/C=C/c2sc(Cl)nc2Cl)cc1`, the growth in the experiment on NCI-H23 lung was 8.44% (active); in the experiment on NCI-H226 lung, 40.7%; in the experiment with NCI-H322M lung it was 93.1%; in the experiment on HOP-62 NSCLC, 68.3%; with NCI-H460 lung, 29.5%; in the experiment on HOP-92 NSCLC, 32.8%. Further, the growth in the experiment with NCI-H522 lung is 19.1%; in the experiment with A549/ATCC NSCLC, 78.1%; in the experiment with 786-0 renal, 18.5%; in the experiment with COLO 205 colon it was 1.55% (active); in the experiment on DU-145 prostate, 61.9%; in the experiment on K-562 leukemia, 9.56% (active). Moreover, the growth in the experiment with MALME-3M melanoma was 32.1%; in the experiment on MDA-MB-231 breast, 38.7%; in the experiment with RXF 393 renal, 24.6%; with SF-268 CNS, 31.9%; in the experiment with SF-295 CNS, 52.3%; in the experiment on SF-539 CNS, -20.5% (active). The growth in the experiment with UACC-257 melanoma is 72.8%; with M14 melanoma, 6.12% (active).
